The source made the active and inactive calls.
Assays:
[1] = system: XIP peptide (Xip251-270) binding; experiment: XIP fragment 251-270 binding compounds – biochemical, small-molecule microarray, fluorescence 635/667 nm, 0.1 µg/mL protein, primary screen (AID 1182); conditions: fluorescent protein binding, 635 nm, higher = more signal, called active from +8 up or from −8 down
XIP peptide (Xip251-270) = experiment: compounds binding XIP fragment 251-270 – biochemical, small-molecule microarray, fluorescence 635/667 nm, 0.5 µg/mL protein, primary screen (AID 1183); conditions: fluorescence 635 nm, higher = more signal
[2] = blood-stage malaria parasite viability loss – strain 3D7, DAPI fluorescence, 100 nL, primary screen (AID 1184);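 further: parasites grown inside human red blood cells in medium with human serum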; conditions: P. falciparum 3D7 growth, 3 d, higher = more signal
[3] = target: Homeobox protein Hox-A13 (Mus musculus) (UniProt Q62424); experiment: disruptors of Hoxa13 oligonucleotide interaction – biochemical, fluorescence polarization, labeled oligonucleotide, primary screen (AID 1185); conditions: Hoxa13:DNA binding, 15 min, higher = more signal, called active from +8 up or from −8 down
Sequence of Homeobox protein Hox-A13 (Mus musculus) (Q62424 whole entry, looked up): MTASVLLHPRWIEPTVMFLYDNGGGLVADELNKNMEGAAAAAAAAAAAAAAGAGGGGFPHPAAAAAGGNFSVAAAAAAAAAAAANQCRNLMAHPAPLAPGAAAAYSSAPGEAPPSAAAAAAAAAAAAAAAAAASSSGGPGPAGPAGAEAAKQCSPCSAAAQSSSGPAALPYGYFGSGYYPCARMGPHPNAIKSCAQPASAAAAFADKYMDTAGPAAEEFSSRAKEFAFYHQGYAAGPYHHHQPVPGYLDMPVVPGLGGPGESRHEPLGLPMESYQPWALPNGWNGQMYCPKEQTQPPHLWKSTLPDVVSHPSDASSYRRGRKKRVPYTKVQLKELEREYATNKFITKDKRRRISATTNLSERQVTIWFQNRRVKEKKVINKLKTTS

SMILES	composite z-score [1]	composite z-score (XIP peptide (Xip251-270))	z-score [2]	z-score [3]
CCOC(=O)[C@H](Cc1ccccc1)NC(=O)CCC1CC(OC(=O)NCCc2ccc(F)cc2)CC2(CCCC(COC(=O)NCc3cccc(C(F)(F)F)c3)O2)O1 (stereo partly specified)	0.966 (inactive)	0.463	-1.9	-3.11 (inactive)
COC(=O)[C@H](C)NC(=O)CCC1CC(OC(=O)NCc2cccc3ccccc23)CC2(CCCC(COC(=O)NCCOc3ccccc3)O2)O1 (stereo partly specified)	2.12 (inactive)	0.345	-0.372	-6.3 (inactive)
COc1ccc(COC(=O)NN=C2C[C@@H](O)[C@@H](O)[C@@H]3[C@@H]4C(=O)N(C5CCCCC5)C(=O)[C@@H]4CC[C@@H]23)cc1	0.524 (inactive)	0.0499	-1.07	-4.36 (inactive)
O=C1[C@H]2[C@H]3[C@H](O)[C@H](O)CC(=NO[C@@H]4O[C@H](CO)[C@@H](O)[C@H](O)[C@H]4O)[C@@H]3CC[C@H]2C(=O)N1c1cccc(Oc2ccccc2)c1	0.311 (inactive)	0.519	-0.197	-1.14 (inactive)

— PubChem BioAssay
